Laboratory results taken from the supplement of paper PMC12350171.
Counter-ions that a name gives are not always drawn.

Experiments:
Details in all cases: 20 µM
[1] = system: Salmonella enterica typhimurium; test: growth AUC normalised to DMSO control (fraction of control); higher = less growth inhibition, active = hit call of the paper
Procedure, shortened: (§1)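 After two anaerobic passages, pathogens were added at a starting OD578 of 0.01 to pre-reduced mGAM plates holding compound at 20 μM with 1% DMSO; hemin and NAD were supplemented for Haemophilus parainfluenzae. Sealed with breathable membranes, plates were read at OD578 hourly for 24 h, in three biological replicates. The trapezoidal rule, applied up to the exponential-to-stationary transition, gave the growth-curve AUC, which was normalised to DMSO controls on the same plate.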

Shigella flexneri = test: as above
Procedure, shortened: as §1

Vibrio cholerae = test: as above
Procedure, shortened: as §1

[2] = system: Yersinia pseudotuberculosis; test: as above
Procedure, shortened: as §1

P. vulgatus RND KO = test: growth AUC normalised to DMSO control (median) (fraction of control); higher = less growth inhibition, active = hit call of the paper
Procedure, shortened: (§2)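 Anaerobic growth was tracked hourly at OD578 for 24 h in 96-well plates of mGAM seeded at OD578 0.01 with each approved-drug library compound at 20 μM and 1% DMSO. Strains had first been passaged twice overnight without oxygen. Three biological replicates were run. The reported median is the area under the curve, calculated by the trapezoidal rule on curves truncated at entry into stationary phase and normalised to vehicle wells on the same plate.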

P. vulgatus WT = test: as above
Procedure, shortened: as §2

[3] = system: S. enterica typhimurium WT; test: as above
Procedure, shortened: as §2

[4] = system: S. enterica typhimurium tolC KO; test: as above
Procedure, shortened: as §2

Measured: growth AUC normalised to DMSO control
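Throughout, for growth AUC normalised to DMSO control (median): active when median AUC fell below 0.1.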

CNCCc1ccccn1 [Betahistine mesylate]
inactive: [1] 0.997 | Shigella flexneri 0.976 | Vibrio cholerae 0.985 | [2] 1.01 | P. vulgatus RND KO 1 | P. vulgatus WT 1 | [3] 1.02 | [4] 1.01

CN(Cc1cc(Br)cc(Br)c1N)C1CCCCC1 [Bromhexine hydrochloride]
active: Vibrio cholerae 0.714
inactive: [1] 0.998 | Shigella flexneri 1.01 | [2] 1.02 | P. vulgatus RND KO 0.999 | P. vulgatus WT 0.977 | [3] 1 | [4] 0.948

Cc1c(-c2ccccc2)oc2c(C(=O)OCCN3CCCCC3)cccc2c1=O [Flavoxate hydrochloride]
inactive: [1] 1 | Shigella flexneri 1.02 | Vibrio cholerae 1.01 | [2] 0.984 | P. vulgatus RND KO 1.06 | P. vulgatus WT 1.1 | [3] 1.02 | [4] 0.952

Clc1ccc2c(c1)CCc1cccnc1C2=C1CCNCC1 [Desloratadine]
inactive: [1] 1.02 | Shigella flexneri 0.975 | Vibrio cholerae 1 | [2] 0.998 | P. vulgatus RND KO 0.959 | P. vulgatus WT 0.961 | [3] 0.988 | [4] 0.996

CC(=O)OCC(=O)[C@@]1(O)CC[C@H]2[C@@H]3CCC4=CC(=O)CC[C@]4(C)[C@H]3[C@@H](O)C[C@@]21C [Cortisol acetate]
inactive: [1] 1.03 | Shigella flexneri 0.997 | Vibrio cholerae 1 | [2] 1 | P. vulgatus RND KO 1 | P. vulgatus WT 1.03 | [3] 1.01 | [4] 1

N=C(N)NCc1cccc(I)c1 [Iobenguane sulfate]
inactive: [1] 1.03 | Shigella flexneri 1.03 | Vibrio cholerae 1.06 | [2] 1.01 | P. vulgatus RND KO 1.09 | P. vulgatus WT 1.1 | [3] 1.01 | [4] 1

COC(=O)Nc1nc2cc(Sc3ccccc3)ccc2[nH]1 [Fenbendazole]
inactive: [1] 0.996 | Shigella flexneri 1.01 | Vibrio cholerae 0.995 | [2] 1.01 | P. vulgatus RND KO 1.01 | P. vulgatus WT 1.01 | [3] 1.01 | [4] 0.987

O=S(=O)(O)c1cc(O)ccc1O [Ethamsylate diethylammonium salt]
inactive: [1] 1 | Shigella flexneri 0.998 | Vibrio cholerae 0.999 | [2] 1.01 | P. vulgatus RND KO 0.99 | P. vulgatus WT 0.994 | [3] 1 | [4] 0.999

CC(C)(C)NCC(O)c1cc(O)cc(O)c1 (configuration not stated) [Terbutaline hemisulfate]
inactive: [1] 1.02 | Shigella flexneri 1.03 | Vibrio cholerae 1.07 | [2] 1 | P. vulgatus RND KO 1.06 | P. vulgatus WT 1.06 | [3] 1.01 | [4] 1.01

NC(=O)OCC(O)COc1ccc(Cl)cc1 (configuration not stated) [Chlorphensin carbamate]
inactive: [1] 1.01 | Shigella flexneri 1.01 | Vibrio cholerae 1.03 | [2] 1.01 | P. vulgatus RND KO 0.992 | P. vulgatus WT 0.994 | [3] 1.02 | [4] 0.987

CC(=O)OCC(=O)NCCCOc1cccc(CN2CCCCC2)c1 [Roxatidine acetate hydrochloride]
inactive: [1] 0.99 | Shigella flexneri 0.981 | Vibrio cholerae 1 | [2] 0.939 | P. vulgatus RND KO 0.996 | P. vulgatus WT 0.985 | [3] 0.994 | [4] 0.986

CCOC(=O)c1ccc(N)cc1 [Benzocaine]
inactive: [1] 1.02 | Shigella flexneri 1.03 | Vibrio cholerae 1.07 | [2] 1.03 | P. vulgatus RND KO 1.04 | P. vulgatus WT 1.07 | [3] 1.01 | [4] 1.01

CCc1c(C)[nH]c2c1C(=O)C(CN1CCOCC1)CC2 (configuration not stated) [Molindone hydrochloride]
inactive: [1] 1 | Shigella flexneri 1.02 | Vibrio cholerae 1.04 | [2] 1.01 | P. vulgatus RND KO 1.03 | P. vulgatus WT 1.05 | [3] 1.02 | [4] 1.01

CC(C)Cn1cnc2c(N)nc3ccccc3c21 [Imiquimod]
inactive: [1] 1.02 | Shigella flexneri 1.05 | Vibrio cholerae 1.06 | [2] 1.01 | P. vulgatus RND KO 0.986 | P. vulgatus WT 0.951 | [3] 0.997 | [4] 0.994

CC(N)(Cc1ccc(O)c(O)c1)C(=O)O (configuration not stated) [(L) Methyldopa]
inactive: [1] 1.01 | Shigella flexneri 1.01 | Vibrio cholerae 1.01 | [2] 0.973 | P. vulgatus RND KO 1.03 | P. vulgatus WT 1.05 | [3] 1.01 | [4] 1.01

CC(=O)N(CC(O)CN(C(C)=O)c1c(I)c(C(=O)NCC(O)CO)c(I)c(C(=O)NCC(O)CO)c1I)c1c(I)c(C(=O)NCC(O)CO)c(I)c(C(=O)NCC(O)CO)c1I (configuration not stated) [Iodixanol]
inactive: [1] 0.977 | Shigella flexneri 0.943 | Vibrio cholerae 0.99 | [2] 0.977 | P. vulgatus RND KO 1 | P. vulgatus WT 0.98 | [3] 0.996 | [4] 1

COc1ccccc1OCC(O)CO (configuration not stated) [Guaifenesin]
inactive: [1] 0.998 | Shigella flexneri 1.02 | Vibrio cholerae 1.01 | [2] 0.992 | P. vulgatus RND KO 0.984 | P. vulgatus WT 0.987 | [3] 0.995 | [4] 0.99

C[C@@H]1C[C@H]2[C@@H]3CCC4=CC(=O)C=C[C@]4(C)[C@@]3(Cl)[C@@H](O)C[C@]2(C)[C@@]1(OC(=O)c1ccco1)C(=O)CCl [Mometasone furoate]
inactive: [1] 1.02 | Shigella flexneri 1.07 | Vibrio cholerae 1.01 | [2] 1.03 | P. vulgatus RND KO 1.04 | P. vulgatus WT 1.06 | [3] 1.01 | [4] 0.991

c1ccc([C@H]2CN3CCSC3=N2)cc1 [Levamisole hydrochloride]
inactive: [1] 0.99 | Shigella flexneri 0.967 | Vibrio cholerae 0.981 | [2] 1 | P. vulgatus RND KO 1.03 | P. vulgatus WT 1.01 | [3] 1 | [4] 1

Nc1ccn([C@@H]2CS[C@H](CO)O2)c(=O)n1 [Lamivudine]
inactive: [1] 0.98 | Shigella flexneri 0.986 | Vibrio cholerae 0.995 | [2] 1.01 | P. vulgatus RND KO 1 | P. vulgatus WT 1.02 | [3] 1 | [4] 0.992

Cc1ccc(-c2ncc(Cl)cc2-c2ccc(S(C)(=O)=O)cc2)cn1 [Etoricoxib]
inactive: [1] 1.01 | Shigella flexneri 1.03 | Vibrio cholerae 1.03 | [2] 0.989 | P. vulgatus RND KO 1.01 | P. vulgatus WT 1.03 | [3] 0.972 | [4] 0.978

Cc1ccc(C(=O)c2ccc(CC(=O)O)n2C)cc1 [Tolmetin sodium salt dihydrate]
inactive: [1] 0.984 | Shigella flexneri 1.04 | Vibrio cholerae 1.05 | [2] 1.01 | P. vulgatus RND KO 0.983 | P. vulgatus WT 0.985 | [3] 0.999 | [4] 1

C[C@]12CC[C@@H]3c4ccc(O)cc4CC[C@H]3[C@@H]1CC[C@@H]2O [Estradiol-17 beta]
inactive: [1] 1.02 | Shigella flexneri 1.01 | Vibrio cholerae 0.992 | [2] 1.01 | P. vulgatus RND KO 0.941 | P. vulgatus WT 0.941 | [3] 1.02 | [4] 0.997

CN1[C@@H]2CC[C@H]1C[C@@H](OC(=O)c1c[nH]c3ccccc13)C2 [Tropisetron hydrochloride]
inactive: [1] 1.01 | Shigella flexneri 0.997 | Vibrio cholerae 1.01 | [2] 1 | P. vulgatus RND KO 1.01 | P. vulgatus WT 1.02 | [3] 1.01 | [4] 1

COc1cc2nc(N3CCN(C(=O)c4ccco4)CC3)nc(N)c2cc1OC [Prazosin hydrochloride]
inactive: [1] 0.993 | Shigella flexneri 0.984 | Vibrio cholerae 1 | [2] 1.01 | P. vulgatus RND KO 1 | P. vulgatus WT 1 | [3] 0.993 | [4] 0.97

COc1ccc(NS(=O)(=O)c2ccc(N)cc2)nn1 [Sulfamethoxypyridazine]
inactive: [1] 1.02 | Shigella flexneri 1.04 | Vibrio cholerae 1.03 | [2] 0.996 | P. vulgatus RND KO 1.02 | P. vulgatus WT 1.04 | [3] 1.01 | [4] 0.986

C[C@]12C=CC(=O)C=C1CC[C@H]1[C@@H]3C[C@@H](O)[C@](O)(C(=O)CO)[C@@]3(C)C[C@H](O)[C@@]12F [Triamcinolone]
inactive: [1] 1 | Shigella flexneri 0.977 | Vibrio cholerae 1 | [2] 1 | P. vulgatus RND KO 1.01 | P. vulgatus WT 0.98 | [3] 0.997 | [4] 1.01

COc1ccc(-c2cc(=O)c3c(O)cc(O[C@@H]4O[C@H](CO[C@@H]5O[C@@H](C)[C@H](O)[C@@H](O)[C@H]5O)[C@@H](O)[C@H](O)[C@H]4O)cc3o2)cc1O [Diosmin]
inactive: [1] 0.988 | Shigella flexneri 0.96 | Vibrio cholerae 0.971 | [2] 0.975 | P. vulgatus RND KO 0.997 | P. vulgatus WT 0.991 | [3] 1 | [4] 0.996

N#Cc1ccc(C(c2ccc(C#N)cc2)n2cncn2)cc1 [Letrozole]
inactive: [1] 1.01 | Shigella flexneri 1 | Vibrio cholerae 0.989 | [2] 0.999 | P. vulgatus RND KO 1.01 | P. vulgatus WT 1.01 | [3] 1.01 | [4] 1
